Source: PubChem BioAssay
Compounds with a hit are over-represented: about 2.7% of the library has one in this group of screens.
Nrf2 block = Nrf2 qHTS screen for inhibitors; A549 ARE-Fluc reporter, luciferase luminescence, 18-24 h; Potency, µM (series often up to 46 µM), for the others: top-dose activity change, negative = inhibition, hits mostly inhibitors; actives 2.1% (n = 360,000); AID 504444, 2011; also: potency is read from the fitted curve at half-maximal effect; % is scaled to controls: 0 for no effect and ±100 for the full control effect; nearly all actives have a fitted effect of over 60% in size
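Cells were seeded and rested 2 h, then exposed to compounds for 18-24 h. CellTiter-Fluor was read first as a viability measure. BugLite was added 15 min before the final luminescent read of ARE-luciferase activity in A549 cells.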
ERG-DNA inh = qHTS for Small Molecule Inhibitors of the ERG Ets/DNA interaction. Potency, µM (top dose mostly 76.9 µM), for the others: at the highest dose FP activity, negative = inhibition, most hits filed as inhibitors. AID 624246, 2012. actives 0.028% (n = 370,000). fluorescence polarization, His-ERG Ets domain / labelled DNA. Transcriptional regulator ERG (Homo sapiens), P11308; active = well fitted inhibition curve with a large enough effect in the polarisation, with a control signal flat; inconclusive = small, poorly fitted or top-dose-only effect, or effect the other way, or a change in a side signal; inactive = no such curve, though single readings can be large or run the other way; the % refers to the polarisation;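 also: polarization taken with two DNA probes labelled with fluorescein and Texas red; potency is read from the fitted curve at half-maximal effect; % of control where 0% means no effect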
Target sequence (P11308 whole entry, looked up, the tested form may be a part): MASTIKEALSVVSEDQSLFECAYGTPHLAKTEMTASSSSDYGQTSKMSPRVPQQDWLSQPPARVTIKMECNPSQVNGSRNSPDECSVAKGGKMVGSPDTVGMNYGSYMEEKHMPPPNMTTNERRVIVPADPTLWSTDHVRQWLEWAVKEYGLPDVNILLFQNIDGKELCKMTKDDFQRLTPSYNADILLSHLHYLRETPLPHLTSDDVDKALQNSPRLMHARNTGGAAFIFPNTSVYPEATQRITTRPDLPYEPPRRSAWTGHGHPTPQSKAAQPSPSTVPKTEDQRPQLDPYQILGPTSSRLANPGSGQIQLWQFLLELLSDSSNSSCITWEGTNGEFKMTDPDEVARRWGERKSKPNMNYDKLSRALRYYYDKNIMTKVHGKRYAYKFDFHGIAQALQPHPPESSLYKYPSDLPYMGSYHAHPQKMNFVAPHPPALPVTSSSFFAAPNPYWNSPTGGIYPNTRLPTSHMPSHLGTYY
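His-tagged ERG Ets domain (1 uM in the protein solution; 300mM KCl, 50mM Tris-HCl, 1mM EDTA, 1mM DTT, pH 7.5) received compound, then a probe mix of 5 nM fluorescein-DNA and 100nM Texas-615-DNA. Fluorescence polarization was read for both dyes.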
Nrf2 ARE act = qHTS of Nrf2 Activators | AREc32 ARE-luciferase reporter (MCF7-derived line), luminescence, 24 h | Potency, µM (doses to about 46.1 µM), without a hit: at the highest dose activation, usual class: activators | actives 0.31% (n = 410,000) | AID 624171, 2012; also: potency is read from the fitted curve at half-maximal effect; % of control where 0% means no effect; nearly all actives have a fitted effect of over 65% in size
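Steps: seed AREc32_Fluc cells (1000/well, 5% FBS OPTI-MEM); incubate overnight at 37 deg C; add 23 nL compound; incubate 24 hr; add Steady-Glo; hold 30 min RT; read luminescence.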
A549 tox-1 = Nrf2 qHTS screen for inhibitors: counterscreen for cytotoxicity; A549 ARE-Fluc cells, CellTiter-Fluor viability, 18-24 h; Potency, µM (highest dose often 46 µM), for the others: at the top dose activity change, negative = cytotoxicity, most hits filed as inhibitors; actives 0.16% (n = 390,000); AID 504648, 2011; also: potency is read from the fitted curve at half-maximal effect; % is scaled to controls: 0 for no effect and ±100 for the full control effect
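Cytotoxicity counterscreen: CellTiter-Fluor fluorescence was measured in A549 ARE_Fluc cells after 18-24 h of compound exposure in a concentration series. The subsequent BugLite luminescent read reports ARE-luciferase activity.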
12-LOX inh = Primary qHTS assay for inhibitors of human arachidonate 12S-lipoxygenase (ALOX12): Round 2 | actives 1.1% (n = 580,000) | purified 12hLO, xylenol orange hydroperoxide absorbance | Potency, µM (series often up to 108 µM), without a hit: at the highest dose activity change, negative = inhibition, actives largely listed as inhibitors | AID 1671190, 2021 | Polyunsaturated fatty acid lipoxygenase ALOX12 (Homo sapiens), P18054; also: potency is read from the fitted curve at half-maximal effect; % is scaled to controls: 0 for no effect and ±100 for the full control effect
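Purified human 12hLO (150 nM final) in 25 mM Hepes, 0.01% Triton X-100, pH 7.0 was preincubated 15 min at room temperature with compound. Then 40 uM arachidonic acid was added, 30 min. Hydroperoxide was read by Fe-XO absorbance ratio 573/405 nm.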
LDHA block = qHTS assay for inhibitors of human lactate dehydrogenase; actives 0.15% (n = 480,000); L-lactate dehydrogenase A chain (Homo sapiens), P00338; activity change, % (values are at about 110 or 230 µM); purified LDHA, NADH/diaphorase-resazurin fluorescence; stronger effect = lower value; in the data active = activity change below about -30%; inconclusive = mostly about -25% to -30%;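 also: plate controls were DMSO wells for no effect and wells without enzyme for full effect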
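Enzyme activity of human lactate dehydrogenase 5 (2 nM; 0.06 mM NADH, 0.2 mM pyruvate, 5 min, RT) is measured via a resazurin/diaphorase fluorescence readout of residual NADH.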
FLuc counter 3 = Nrf2 qHTS screen for inhibitors: Purified Fluc Biochemical Counterscreen for Hit Validation; shares compounds with Nrf2 block; purified firefly luciferase, luminescence inhibition; Potency, µM (top dose mostly 57.5 µM), for the others: top-dose activity change, negative = inhibition, actives largely listed as inhibitors; actives 4% (n = 1,400); AID 720522, 2013; also: potency is read from the fitted curve at half-maximal effect; % is scaled to controls: 0 for no effect and ±100 for the full control effect; nearly all actives have a fitted effect of over 65% in size
A549 tox-2 = Nrf2 qHTS screen for inhibitors: A549 ARE-Fluc Cytotoxicity Counterscreen for Hit Validation. shares compounds with Nrf2 block. A549 ARE-Fluc cells, cytotoxicity counterscreen. Potency, µM (titrated, usually from 46.1 µM), for inactives: at the top dose activity change, negative = cytotoxicity, hits mostly inhibitors. actives 2% (n = 1,400). AID 720523, 2013;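 also: potency is read from the fitted curve at half-maximal effect; cells exposed to compounds for 18 to 24 hours; % is scaled to controls: 0 for no effect and ±100 for the full control effect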
ARE-Fluc inh = Nrf2 qHTS screen for inhibitors: Nrf2 A549 ARE-Fluc Confirmation Assay for Hit Validation; shares compounds with Nrf2 block; A549 ARE-firefly luciferase reporter, luminescence; Potency, µM (top dose mostly 46.1 µM), for inactives: at the top dose activity change, negative = inhibition, most hits filed as inhibitors; actives 74% (n = 1,400); AID 720524, 2013; also: potency is read from the fitted curve at half-maximal effect; % is scaled to controls: 0 for no effect and ±100 for the full control effect; nearly all actives have a fitted effect of over 65% in size
Starred values were filed as active, the others as inactive; u = inconclusive; x = no result shown; [ ] = another dose, or the depositor's remark. Unless noted, calls follow the shape of the dose curve; as a rule, active = well fitted curve in the direction sought with a large enough effect; inconclusive = small, poorly fitted or top-dose-only effect, or another doubt; inactive = no such curve, though single readings can be large; an effect the other way counts as inactive or inconclusive.

SMILES | Nrf2 block | ERG-DNA inh | Nrf2 ARE act | A549 tox-1 | 12-LOX inh | LDHA block | FLuc counter 3 | A549 tox-2 | ARE-Fluc inh
CC(=O)c1c(C)[nH]c(C(=O)OCCCCN2C(=O)c3ccccc3C2=O)c1C | 5.8µM* | -4% | 1% | -19% | x | -5 | 1% | -6% | x
COc1ccccc1C(=O)NC(=S)Nc1ccc(Cc2ccncc2)cc1 | 5.8µM* | 8% | 7% | -14% | u | 0 | -1% | 0% | 21µM*
CN(C)S(=O)(=O)c1ccc(N2CCN(S(=O)(=O)c3ccc(F)cc3)CC2)c(Cl)c1 | 5.8µM* | -6% | 2% | -17% | 0% | 4 | -1% | -18% | u
c1ccc2c(NC3C4CC5CC(C4)CC3C5)nc(N3CCCCC3)nc2c1 (configuration not stated) | x | x | x | x | u | -3 | x | x | x
O=C(CN1C(=O)c2ccccc2S1(=O)=O)c1ccc2c(c1)OCCO2 | 0.073µM* | 0% | -4% | 12% | -26% | -10 | -22% | 11% | 5.2µM*
CC(=O)C12OC(C)(C)OC1CC1C3CCC4=CC(=O)C=CC4(C)C3(F)C(O)CC12C (configuration not stated) | 0.0082µM* | 5% | 3% | 13% | 0% | -6 | 0% | -12% | 0.0065µM*
COc1cccc(CN(C)C(=O)c2cc(COc3ccc4ncccc4c3)on2)c1 | 3.7µM* | 9% | 1% | u | 0% | 0 | -8% | -1% | 7.3µM*
CC1CCCN(S(=O)(=O)c2ccc(C(=O)Nc3nnc(C4CC4)o3)cc2)C1 (configuration not stated) | 5.8µM* | 11% | -1% | u | -6% | 0 | -1% | u | 9.2µM*
O=[N+]([O-])c1ccc(NC(=S)NCCc2ccc(Cl)cc2)cc1 | u | -6% | 3% | u | u | -5 | x | x | x
CC1Oc2ccc(NC(=O)c3ccc(F)cc3F)cc2CN(CCc2ccc(F)cc2)C1=O (configuration not stated) | x | x | x | x | -10% | x | x | x | x
COc1cc2c(cc1OC)CN1CCc3cc(OC)c(OC)cc3C1C2 (configuration not stated) | x | x | x | x | -24% | x | x | x | x
Cc1ccc(S(=O)(=O)n2nc(OC(=O)c3ccccc3C)cc2N)cc1 | 5.8µM* | 0% | 0% | 4% | -14% | 2 | -13% | 0% | 2.3µM*
CCN(CC)S(=O)(=O)c1cc(NC(=O)CNc2cccc(S(=O)(=O)N3CCOCC3)c2)ccc1C | 0.58µM* | 4% | 0% | -20% | -21% | 1 | 0% | -16% | 3.7µM*
CCOc1cc(/C=N/O)ccc1O | x | x | x | x | 9% | 7 | x | x | x
O=C(NC1CCCC1)c1cc(COc2ccc3ncccc3c2)on1 | 6.5µM* | -6% | 0% | -9% | x | -1 | -17% | 4% | 3.7µM*
Cc1cc(C[n+]2ccccc2)c2nsnc2c1 | u | x | 0% | -13% | 6% | -2 | 0% | -11% | 2.6µM*
CCC(C(=O)OCC(=O)C1(O)CCC2C3CCC4=CC(=O)CCC4(C)C3C(O)CC21C)C(C)C (configuration not stated) | 1.2µM* | 0% | 0% | -3% | -6% | 0 | -1% | -29% | x
CCCC(=O)n1nc(-c2ccc(Cl)cc2)nc1N | x | x | x | x | 35% | -3 | x | x | x
Cc1cc(C(=O)Nc2ccc(I)cc2)c(C)o1 | x | x | x | x | u | 8 | x | x | x
O=C(Nc1ccc(Br)cc1F)N1Cc2cccn2-c2ccccc21 | x | x | x | x | u | -1 | x | x | x
Cc1ccc(CNC(=O)c2ccc(Cn3nc(C)cc3C)o2)cc1 | -10% | -16% | 0% | -1% | -11% | 1 | x | x | x
O[C@@H]1[C@@H](O)C=C2CCN3Cc4cc5c(cc4[C@H]1C23)OCO5 (some centres not stated) | 6.5µM* | -17% | -2% | u | -4% | 18 | 1% | u | 7.3µM*
Cc1ccc(NC(=O)CN(c2ccnn2C(C)C)S(=O)(=O)c2ccccc2)cc1 | x | x | x | x | -1% | 4 | x | x | x
COc1cc(CN(CCN(C)C)Cc2ccccc2)cc(OC)c1OC | x | x | x | x | u | 5 | x | x | x
CCN(CC)C(=O)c1sc2nc(-c3cccs3)cc(-c3ccc(Cl)cc3)c2c1N | -7% | 0% | 0% | u | -16% | 0 | x | x | x
SMILES | Nrf2 block | ERG-DNA inh | Nrf2 ARE act | A549 tox-1 | 12-LOX inh | LDHA block | FLuc counter 3 | A549 tox-2 | ARE-Fluc inh
CC1CCc2onc(C(=O)Nc3ccc(Cl)cc3)c2C1 (configuration not stated) | -26% | 4% | 1% | 7% | 3% | 3 | x | x | x
Oc1ccc(C(=S)N2CCN(c3cccc(Cl)c3)CC2)cc1 | u | 1% | 0% | -28% | u | -7 | x | x | x
COc1ccc(CCNC(=O)C(C)n2nc(C)c3c(C)n(-c4ccc(C)cc4)nc3c2=O)c(OC)c1 (configuration not stated) | 5.8µM* | -7% | -1% | u | -3% | 0 | 1% | -10% | 5.8µM*
Cc1nc2nncn2c(Nc2ccc(F)cc2)c1C | u | 4% | 1% | -12% | 0% | -4 | x | x | x
O=C(NCCc1ccccn1)c1ccc(C(F)(F)F)cc1 | x | x | x | x | 0% | 9 | x | x | x
O=C(Nc1ccc(Oc2ccccc2)nc1)C1CCN(Cc2ccco2)CC1 | -28% | -3% | 0% | 3% | 0% | -11 | x | x | x
